Assay results: PubChem BioAssay AID651768 (National Center for Advancing Translational Sciences (NCATS), 2012)
Out of some 360,000 compounds screened, about 1,700 (0.47%) were called active. Another 2% or so got no clear call; they are omitted. The call rests on the fitted dose curve; in most records, active means well fitted inhibition curve with a large enough effect; inconclusive means small, poorly fitted or top-dose-only effect; inactive means no such curve, though single readings can be large or run the other way. For the sample, actives were picked, then their nearest neighbours and some compounds at random.

molecular target: Bifunctional 3'-5' exonuclease/ATP-dependent helicase WRN (Homo sapiens) (UniProt Q14191); test: qHTS for Inhibitors of WRN Helicase; conditions: WRN helicase unwinding, fluorescent forked duplex, kinetic; series mostly up to 114 µM; further: nearly all actives have a fitted effect of over 55% in size
Text: Inhibition of DNA repair is proposed as a strategy for combating cancer. Synthetic lethality is an approach that exploits preexisting DNA repair deficiencies in certain tumors to develop inhibitors of DNA repair pathways that compensate for the tumor-associated DNA repair deficiency. Because helicases play critical roles in the DNA damage response and in DNA repair, particularly in actively dividing and replicating cells, characterization of synthetic lethal relationships of DNA helicases may be of value in developing improved anticancer treatment strategies; moreover, small molecules that specifically target a given DNA helicase may be useful for understanding its role in cellular nucleic acid metabolism. The goal of this project is to identify small molecule, non-covalent chemical inhibitors of the Werner syndrome (WS) helicase (WRN), which plays an important role in cell proliferation, the replication stress response, and DNA repair. […] The WRN gene product that is defective in the chromosomal instability disorder has DNA helicase and exonuclease activities and interacts with a number of nuclear proteins to maintain genomic stability. We will employ an optimized high-throughput screening assay that utilizes a fluorescence intensity modulation scheme with a fluorophore and quencher positioned near one another within a duplex deoxyoligonucleotide that contains a single forked structure. After a high-throughput screen of the ~350,000-member Molecular Libraries Small Molecule Repository (MLSMR) collection, followed by data analysis and hit selection, a panel of confirmatory, as well as secondary and ternary, assays will be employed to identify high-confidence WRN inhibitors. Structure-activity relationships will be investigated for the top candidate inhibitor series through medchem expansion. These are the results of the primary screening campaign against the MLSMR. NIH Chemical Genomics Center [NCGC] NIH Molecular Libraries Probe Centers Network [MLPCN] MLPCN Grant: MH096530 Assay Submitter (PI): Robert Brosh, National Institute of Aging
Three muL of reagents (buffer in columns 3 and 4 as negative controls; WRN at 20 nM final concentration in columns 1 and 2 as positive controls; columns 5-48 as test reactions) will be dispensed into a 1536-well Greiner black plate via solenoid-valve based nanoliter dispensers. Compounds (23 nL each in columns 5-48) and control (23 nL each in column 2 as dose-response) will be transferred via a Kalypsys pintool equipped with a 1536-pin array. Plates will be incubated for 15 min at room temperature, and then 1 µL of substrate (100 nM forked duplex oligonucleotide and 2 mM ATP final concentrations) will be added to start reaction, and plate will be transferred into a ViewLux high-throughput CCD imager where reaction progress is measured in kinetic mode using standard red-fluorescence optics (excitation filter 525 nm, emission filter 598 nm).
Potency means the concentration at half of the fitted maximal effect.

Bifunctional 3'-5' exonuclease/ATP-dependent helicase WRN (Homo sapiens), sequence (Q14191 whole entry, looked up): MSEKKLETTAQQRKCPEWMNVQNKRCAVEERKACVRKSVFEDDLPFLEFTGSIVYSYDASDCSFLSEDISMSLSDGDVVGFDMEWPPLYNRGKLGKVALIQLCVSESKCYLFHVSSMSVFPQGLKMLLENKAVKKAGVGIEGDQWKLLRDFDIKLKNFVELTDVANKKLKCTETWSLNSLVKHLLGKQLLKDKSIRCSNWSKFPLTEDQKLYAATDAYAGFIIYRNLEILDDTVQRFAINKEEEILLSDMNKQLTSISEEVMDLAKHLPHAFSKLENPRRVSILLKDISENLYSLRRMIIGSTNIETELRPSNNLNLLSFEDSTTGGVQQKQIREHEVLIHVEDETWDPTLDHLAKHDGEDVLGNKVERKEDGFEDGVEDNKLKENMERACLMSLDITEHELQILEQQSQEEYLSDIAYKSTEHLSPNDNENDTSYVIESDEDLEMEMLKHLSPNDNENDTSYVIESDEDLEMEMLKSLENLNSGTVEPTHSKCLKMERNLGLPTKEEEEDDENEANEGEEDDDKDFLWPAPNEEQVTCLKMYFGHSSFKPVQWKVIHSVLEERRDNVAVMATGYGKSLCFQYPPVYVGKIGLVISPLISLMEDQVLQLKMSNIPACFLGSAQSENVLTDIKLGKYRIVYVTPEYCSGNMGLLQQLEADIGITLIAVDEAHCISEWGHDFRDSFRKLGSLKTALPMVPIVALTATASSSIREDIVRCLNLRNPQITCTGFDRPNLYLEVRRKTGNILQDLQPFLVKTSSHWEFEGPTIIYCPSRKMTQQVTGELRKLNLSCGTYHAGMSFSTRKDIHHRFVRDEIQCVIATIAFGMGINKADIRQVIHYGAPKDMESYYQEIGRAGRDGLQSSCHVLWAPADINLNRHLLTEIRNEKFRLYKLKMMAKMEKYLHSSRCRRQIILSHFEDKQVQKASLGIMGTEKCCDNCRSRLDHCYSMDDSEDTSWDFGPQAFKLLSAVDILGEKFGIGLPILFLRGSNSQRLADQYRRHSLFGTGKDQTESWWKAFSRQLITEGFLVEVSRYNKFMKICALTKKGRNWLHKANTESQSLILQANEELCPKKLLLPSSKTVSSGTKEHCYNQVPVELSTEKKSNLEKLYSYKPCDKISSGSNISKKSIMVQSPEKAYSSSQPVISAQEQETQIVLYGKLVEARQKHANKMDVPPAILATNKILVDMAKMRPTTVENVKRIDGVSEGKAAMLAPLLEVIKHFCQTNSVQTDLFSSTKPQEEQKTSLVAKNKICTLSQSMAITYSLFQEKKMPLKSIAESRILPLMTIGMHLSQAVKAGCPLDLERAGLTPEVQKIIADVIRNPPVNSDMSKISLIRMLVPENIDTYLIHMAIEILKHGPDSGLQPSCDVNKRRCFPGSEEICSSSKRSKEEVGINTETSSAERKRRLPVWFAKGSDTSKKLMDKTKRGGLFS

Potency, inactive:
COc1ccc(NC(=O)COc2ccc(C(=O)OCC(=O)N(C)C3CCS(=O)(=O)C3)cc2OC)cc1 (configuration not stated)
COc1ccc(N(CC(=O)NCCSCc2cccc(Cl)c2)S(C)(=O)=O)cc1
CC(=O)Nc1ccc(Nc2c([N+](=O)[O-])cc(S(C)(=O)=O)cc2[N+](=O)[O-])cc1
C#CCOCCOCCOCCNc1nc(N2CCN(C(=O)C(Cc3ccc(O)cc3)n3cc(C(N)CC(C)C)nn3)CC2)nc(N2CCN(C(=O)C(Cc3ccc(O)cc3)n3cc(C(N)C(C)CC)nn3)CC2)n1 (configuration not stated)
CC1CCCN(C(=O)c2ccc3c(c2)C(=O)N(CCC2=CCCCC2)C3=O)C1 (configuration not stated)
CCN(CC)S(=O)(=O)c1cccc(-c2n[nH]c(=S)n2/N=C/c2ccc(C(=O)OC)cc2)c1
Cc1cc(C)c2c(=O)[nH]c(SCC(=O)Nc3ccc(Br)cc3)nc2n1
Cc1cc(C)c(S(=O)(=O)N2C=CC(C(F)(F)F)=NCC2)c(C)c1
O=C(CSc1nnc(-c2ccncc2)o1)NCc1ccc(Cl)cc1
COc1ccc(OC)c(NC(=O)C2(C)CCN2C(=O)Cc2ccccc2)c1 (configuration not stated)
Cc1sc2nc(CSCC(=O)Nc3c(Cl)cccc3Cl)[nH]c(=O)c2c1C
O=C(OC12CC3CC(CC(C3)C1)C2)c1ccc(NCc2cc(O)ccc2O)cc1
CCCNC(=O)C1(C)CCCN(Cc2cccc(C(F)(F)F)c2)C1 (configuration not stated)
COc1ccccc1C(CNC(=O)c1cccc(NS(=O)(=O)c2ccc(Br)cc2)c1)N(C)C (configuration not stated)
CCCCn1c(N)c(N(CCOC)C(=O)c2sc3ccccc3c2Cl)c(=O)[nH]c1=O
COc1ccc(C(CNC(=O)COc2ccc([N+](=O)[O-])cc2)N2CCCCC2)cc1 (configuration not stated)
CCN1CCC2(CC1)N=C(c1ccc(F)cc1)C(=S)N2C(=O)c1ccc(C)cc1
CCC(C)CN1C(=O)CSCC1(C)C(=O)NCc1ccccc1 (configuration not stated)
Cc1ccnc(SC2CC(=O)N(c3ccccc3)C2=O)n1 (configuration not stated)
Cc1ccccc1-n1nc(C)c2c1N=C1C(Cl)=CC(Cl)=CN1C2c1ccc(C(=O)O)cc1 (configuration not stated)
COc1cccc(-c2nnc(NC(=O)c3ccc(S(=O)(=O)N(CC(C)C)CC(C)C)cc3)o2)c1
Cc1ccc(CCNC(=O)CN2C(=O)CSc3ccc(S(=O)(=O)N4CCOCC4)cc32)cc1
O=C(NCc1nnc(SCC(=O)N2CCCc3ccccc32)o1)c1ccccc1F
CCOC(=O)c1c(NC(=O)CSc2nnc(CN3CCOCC3)n2C)sc2c1CCCC2
CC(C)OC(=O)c1ccc(NCc2cc(O)ccc2O)cc1Cl
CC(C)(C)c1cc[n+](-c2[nH]c(=O)sc2/C=N/N=C(\[O-])c2ccccc2)cc1
O=C(COc1ccccc1Cl)Nn1cnnc1
CN(CC1CCCO1)S(=O)(=O)c1ccc(C(=O)Nc2ccc([N+](=O)[O-])cc2)cc1 (configuration not stated)
CCC(CC)NC(=O)CSc1nnc(-c2c[nH]c3ccccc23)o1
CC(C)C[C@H]1CNC(=S)N1C[C@H]1CCCN1C[C@H](Cc1ccc(O)cc1)N1C[C@H](Cc2ccc(O)cc2)N(CC2CCCCC2)C1=S
Cc1ccc(C2(c3ccc(C)cc3)NC(=O)N(Cc3c(C)noc3C)C2=O)cc1
Nn1c(SCC(=O)Nc2nccs2)nnc1-c1ccco1
CSc1nc(-c2ccco2)nn1C(=O)c1ccccc1Cl
O=C(Nc1ccccc1C(=O)NCCCn1ccnc1)c1ccc(Cl)cc1Cl
CCOc1ccc(CCN2C(=O)C(=O)N([C@@H](CC(C)C)CN3CCC[C@H]3CN3C(=O)C(=O)NC[C@@H]3Cc3ccccc3)C[C@@H]2CC(C)C)cc1
CCOC(=O)[C@]12CCCC=C1N(CCC1=CCCCC1)C(=O)[C@H](CC(=O)NCCCCc1ccccc1)C2
C#CCN1C(=O)C(O)(CC(=O)c2cc(OC)ccc2OC)c2ccccc21 (configuration not stated)

Potency, active:
O=C(c1cccnc1)N(c1cc2sc(=O)oc2c2ccccc12)S(=O)(=O)c1ccccc1 20 µM
CC1=C/C(=N\OS(=O)(=O)c2ccccc2)C=CC1=O 31.6 µM
CC1=NN(c2ccc(Cl)c(C(=O)O)c2)C(=O)/C1=C/c1ccc(-c2ccccc2[N+](=O)[O-])o1 44.7 µM
NC(=O)c1c(NC(=O)CSc2nnc(-c3ccco3)n2N)sc2c1CCCC2 50.1 µM
CCCCCCc1cc2cc(-c3nnc(-c4ccccc4)o3)c(=O)oc2cc1O 56.2 µM
O=C1CSC(=S)N1/N=C/c1ccc(O)c([N+](=O)[O-])c1 79.4 µM
Cc1ccc2nc(-c3ccncc3)cc(C(=O)Nc3ccc(OC(F)F)cc3)c2c1 44.7 µM
O=C1c2cccc3cccc(c23)C(=O)N1CCCCCc1n[nH]c(=S)o1 100 µM
Cn1sc(=O)c2cc(S(=O)(=O)NC3CC3)ccc21 44.7 µM
N#C/C(=C\C1=C(N2CCOCC2)C(=C\c2ccccc2)/CC1)C(=O)Nc1ccccc1F 15 µM
